Laboratory results published in PubChem BioAssay AID449 (The Scripps Research Institute Molecular Screening Center, 2006).
Hit rate of the full screen: of about 56,000 compounds, about 320 (0.57%) were called active.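 The calls were made as follows: active = activation above a cutoff set at the mean activation of all tested compounds plus 3 SD (cut at about 54% in these data); inactive = the rest, inconclusive results apart.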 The entries come from a sample that favours actives as a whole.

Biological target: Sphingosine 1-phosphate receptor 1 (Homo sapiens) (UniProt P21453)
Sequence (P21453 whole entry, looked up): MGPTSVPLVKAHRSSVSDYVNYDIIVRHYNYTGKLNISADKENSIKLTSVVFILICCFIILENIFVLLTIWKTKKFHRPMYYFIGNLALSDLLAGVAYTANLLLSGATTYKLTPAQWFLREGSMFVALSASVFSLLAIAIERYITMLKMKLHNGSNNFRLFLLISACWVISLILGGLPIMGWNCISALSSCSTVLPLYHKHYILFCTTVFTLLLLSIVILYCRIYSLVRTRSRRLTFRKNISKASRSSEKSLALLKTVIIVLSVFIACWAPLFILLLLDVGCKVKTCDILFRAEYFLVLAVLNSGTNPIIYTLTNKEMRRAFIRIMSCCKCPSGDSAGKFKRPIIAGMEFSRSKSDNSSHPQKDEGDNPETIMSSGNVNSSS
Test: activation or potentiation of human S1P1 signaling – cell-based, primary and confirmation screens, CRE-bla reporter, primary screen (AID 449);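 also: forskolin at 4 µM as EC80 and the EC20 agonist is SEW2871; 100% = SEW2871 at its EC100 plus forskolin at EC80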
Settings: S1P1 CRE-bla cells, forskolin, beta-lactamase FRET, potentiator mode, at 9.5 µM, stronger effect = higher value, 100% = saturating reference agonist, 0% = basal, S1P1 agonist co-added at EC20, 2 nM
[1] = measured here: confirmation screen, triplicate average

Structure (SMILES) | activation | activation [1] [%]
O=C1CCCN1CCCNc1ncnc2c1[nH]c1ccccc12 | 6.8% (inactive) | 
Cc1cc(/C=N/n2cnnc2)c(C)n1-c1cccc(C(=O)O)c1 | -16.1% (inactive) | 
CC1CN(Cc2nc3c(c(=O)n(C)c(=O)n3C)n2Cc2cccc(Cl)c2)CC(C)O1 (configuration not stated) | -22.8% (inactive) | 
C#CCN1CC(C)/C(=N/O)CC1C (configuration not stated) | -13.4% (inactive) | 
COc1cccc(N(CC(=O)Nc2cccc(F)c2)S(C)(=O)=O)c1 | 13.1% (inactive) | 
CSCCC(NC(=O)c1ccc(=O)n(C)n1)c1nc2ccccc2[nH]1 (configuration not stated) | -17.6% (inactive) | 
O=C(NCc1ccc(Cl)c(Cl)c1)c1cccnc1 | 10.2% (inactive) | 
Fc1ccc(Br)cc1/C=N/n1cnnc1 | -20% (inactive) | 
CCCOC(=O)c1cc2ccccc2oc1=O | -2.5% (inactive) | 
COc1ccc(-c2noc(-c3cccc(OC)c3OC)n2)cc1OC | 84.3% (active) | 77.6
COC(=O)c1sc(NC(=O)c2csc3c2CCCC3)nc1C | 8.7% (inactive) | 
CCOC(=O)C1CCCN(C(=O)C2CCN(c3nnc(-n4cccc4)s3)CC2)C1 (configuration not stated) | -27.3% (inactive) | 
COc1ccccc1N1CCN(Cc2nnnn2CCc2ccccc2)CC1 | -1.7% (inactive) | 
Cc1nc(C)c(C(=O)Nc2cccc(C)c2C)o1 | -15.9% (inactive) | 
COc1ccc(-n2nnc3c(=O)n(CC(=O)N4CCC(Cc5ccccc5)CC4)cnc32)cc1 | 18.2% (inactive) | 
Cc1cccc(NC(=O)COc2ccccc2C)n1 | 15.3% (inactive) | 
CN(C)c1ccnc2sc3c(=O)n(Cc4ccccc4)cnc3c12 | 75.3% (active) | 84.4
COc1ccc(C(=O)Nc2nncs2)c(OC)c1 | -24% (inactive) | 
CCOC(=O)C1CCCN(C(=O)Cn2ncc3c(=O)oc4ccc(C)cc4c32)C1 (configuration not stated) | -8.1% (inactive) | 
COc1ccccc1-n1c(CNC(=O)c2ccccc2)nnc1SCC(=O)Nc1nnc(C)s1 | -0.9% (inactive) | 
C=CCSc1nnc(Cn2c(=O)sc3ccccc32)n1C | -13.4% (inactive) | 
c1nnc2c3c4c(sc3ncn12)CCC4 | -8.2% (inactive) | 
CC(C)Cc1cc(C(=O)NCCc2ccccc2)no1 | 20.9% (inactive) | 
CCC(C(=O)Nc1ncccn1)(C(F)(F)F)C(F)(F)F | -4.8% (inactive) | 

Structure (SMILES) | activation | activation [1] [%]
COc1ccc(CCNC(=O)CCn2c(=O)oc3ccccc32)cc1OC | -30% (inactive) | 
COc1ccc(C2C(C#N)=C(N)Oc3cc(N)ccc32)cc1OC (configuration not stated) | -18% (inactive) | 
CC(NC(=O)c1ccc(Cl)cc1)C(=O)N1CCCCC1 (configuration not stated) | -2% (inactive) | 
O=C(CSCc1cccs1)N1CCCC1 | -22.9% (inactive) | 
CCN(CC)S(=O)(=O)c1ccc2nc(CSc3nnnn3-c3ccc(O)cc3)[nH]c2c1 | -21.4% (inactive) | 
O=C(COc1ccc(Cl)cc1)Nc1ccccc1CO | 0% (inactive) | 
C=C(Br)CN1CCN(CC(=C)Br)CC1 | -15.8% (inactive) | 
COc1ccc(-n2nc3c(c2NC(=O)Cc2cccc(C)c2)CS(=O)C3)cc1 (configuration not stated) | -1.3% (inactive) | 
CC(C)OCCCNc1ncnc2c1[nH]c1ccc(F)cc12 | 91.1% (active) | 110
N/C(=N\c1nc2ccccc2o1)NC(=O)C(Cc1ccccc1)N1C(=O)c2ccccc2C1=O (configuration not stated) | -12% (inactive) | 
Cc1cc(N2CCN(Cc3ccc4c(c3)OCO4)CC2)n2ncnc2n1 | 3.4% (inactive) | 
CC(C)OC(=O)c1sc2nc3c(cc2c1N)C(=O)CCC3 | -1.6% (inactive) | 
Cc1ccc(CCn2c3c(c4ccccc42)CN(C)CC3)cn1 | 6.4% (inactive) | 
O=C(c1cc(-c2ccccc2O)on1)N1CCCC1 | -19% (inactive) | 
CN(C)/C=C/c1c(C#N)c(=O)ncn1Cc1ccccc1 | -5.6% (inactive) | 
O=P(c1cccs1)(c1cccs1)c1cccs1 | -23.6% (inactive) | 
CC(=O)N1CCN(C(=O)c2cccc(S(=O)(=O)Nc3ccc(C)cc3)c2)CC1 | -12.2% (inactive) | 
COc1ccccc1-n1nnnc1S(=O)(=O)Cc1ccc(Cl)cc1 | 89.3% (active) | 76
CSc1nnc(CNC(=O)c2ccccc2)n1-c1ccc(F)cc1 | -11.1% (inactive) | 
CCCOC(=O)CC1C(=O)NCCN1Cc1ccc(F)cc1 (configuration not stated) | -20.1% (inactive) | 
Cc1nc2c(c(=O)n1Cc1ccco1)c1nc3ccccc3nc1n2Cc1ccccc1 | 2.5% (inactive) | 
CCn1c(SCCC(C)C)nnc1-c1c[nH]c2ccccc12 | 33% (inactive) | 
CCOC(=O)c1sc(/N=C/Nc2nc(C)c(C(=O)OCC)s2)nc1C | 11.8% (inactive) | 
COC(=O)c1c(NC(=O)CCN2CCOCC2)sc2c1CCCC2 | -4.7% (inactive) | 

Structure (SMILES) | activation | activation [1] [%]
Cc1ccc(-n2ncc3c(N4CCN(c5ccc(F)cc5)CC4)ncnc32)c(C)c1 | -9.5% (inactive) | 
CCCCCCn1c(SCC(=O)c2ccccc2)nc2c1c(=O)[nH]c(=O)n2C | -26.5% (inactive) | 
COc1cc(-c2nc(-c3ccncc3)no2)cc(OC)c1OC | -7% (inactive) | 
Cc1ccc(-c2nc(COC(=O)c3c(C)noc3C)cs2)cc1 | 85.3% (active) | 98.2
COc1ccc(C)c2sc(=NC(=O)c3ccc(C#N)cc3)n(C)c12 | -12.3% (inactive) | 
Cc1ccc(-c2nn(-c3ccccc3)cc2CN(Cc2ccccc2)C(=O)CCC(=O)O)o1 | -15.4% (inactive) | 
COC(=O)c1ccc(S(=O)(=O)c2ccc(C(=O)OC)s2)s1 | 1.7% (inactive) | 
COC(=O)Cc1c(C)c2ccc(OCC(=O)NCc3ccc4c(c3)OCO4)cc2oc1=O | -1.6% (inactive) | 
O=C(c1cc(-c2ccc(O)cc2)on1)N1CCCc2ccccc21 | 15.4% (inactive) | 
O=C(OCCO)c1cc(Cl)c(C(=O)OCCO)cc1Cl | -15.8% (inactive) | 
O=C(CCCOc1ccccc1)Nc1cccc(C(=O)O)c1 | 2.3% (inactive) | 
C=CCOc1nc2c(c(=O)n(C)c(=O)n2C)n1Cc1ccc(Cl)cc1Cl | 2.7% (inactive) | 
COc1ccc(CCNC(=O)c2ccco2)cc1 | -9.8% (inactive) | 
CC(C)(C)NC(=O)C(c1ccco1)N(Cc1ccc2c(c1)OCO2)C(=O)Cn1nnc2ccccc21 (configuration not stated) | 11.2% (inactive) | 
COc1cccc(C2/C(=C(/O)c3ccc(F)cc3)C(=O)C(=O)N2CCN(C)C)c1 (configuration not stated) | -5.8% (inactive) | 
COc1ccc2nc(N3CCCC(O)C3)c(C#N)cc2c1 (configuration not stated) | 16.4% (inactive) | 
CCCCn1c(CCCNC(=O)CC)nc2ccccc21 | -7% (inactive) | 
Cc1ccc(C2CC(c3cccc(Br)c3)n3nc(N)nc3N2)cc1 (configuration not stated) | -10.7% (inactive) | 
COc1ccc(CC(=O)n2nc(-c3cccnc3)nc2N)cc1 | 2.4% (inactive) | 
O=C1CC(c2cccc(Br)c2)C2=C(CCCC2=O)N1 (configuration not stated) | -6.5% (inactive) | 
Cc1cccc(CC(=O)Nc2c3c(nn2-c2cccc(Cl)c2)CS(=O)C3)c1 (configuration not stated) | 26.1% (inactive) | 
Cc1cccn2c(=O)c3cc(C#N)c(=O)n(CCCN4CCOCC4)c3nc12 | -29% (inactive) | 
COc1ccc(-c2nnc(SCC(=O)c3cccs3)o2)c(OC)c1 | 8.5% (inactive) | 
Nc1nnc(C2CCCC2)s1 | -4.9% (inactive) | 

Structure (SMILES) | activation | activation [1] [%]
C=C(C)Cn1c(N2CCCC2)nc2c1c(=O)[nH]c(=O)n2C | -3.8% (inactive) | 
Cc1ccsc1C(=O)OCC(=O)c1cc(C)n(CC2CCCO2)c1C (configuration not stated) | 57% (active) | 84.7
CC1CSc2nnc(CCc3ccccc3)n21 (configuration not stated) | -14.3% (inactive) | 
CC1(C)CC(=O)C(C=NCCC2=CCCCC2)=C(O)C1 | -14.2% (inactive) | 
CC1(C)CC(=O)C2=C(C1)NCN(CCCN1CCOCC1)C2 | -12.5% (inactive) | 
Cn1c2c(c(=O)n(C)c1=O)CN(Cc1ccco1)CN2 | -5.4% (inactive) | 
CCc1ccccc1NC(=O)c1cccs1 | -18.1% (inactive) | 
CCSC1(SCC)N=C(N)C2(C#N)C(c3ccccc3)NC(C)=CC12C#N (configuration not stated) | 2.3% (inactive) | 
CCN(Cc1cc2cc(C)ccc2[nH]c1=O)S(=O)(=O)c1ccccc1 | 26.9% (inactive) | 
CCOC(=O)CSC1=C(C#N)C(c2ccco2)C(C(=O)OCc2ccccc2)=C(C)N1 (configuration not stated) | 11.9% (inactive) | 
CCc1ccccc1N(CC(=O)NCCSCc1ccco1)S(C)(=O)=O | -204% (inactive) | 
COc1ccc(-c2c(C)nn3c(N4CCC(C(=O)N5CCCCC5)CC4)cc(C)nc23)cc1OC | -7.7% (inactive) | 
CCCC(=O)N1c2ccccc2NC2=C(C(=O)CCC2)C1c1ccc(F)cc1 (configuration not stated) | -9.6% (inactive) | 
O=C(NC1CCN(Cc2ccccc2)CC1)c1ccccc1F | -25.4% (inactive) | 
CN(CCCC(=O)Nc1nccs1)S(=O)(=O)c1ccc(Cl)cc1 | 20.6% (inactive) | 
CC1CCCN(Cc2nc3c(c(=O)n(C)c(=O)n3C)n2Cc2cccc3ccccc23)C1 (configuration not stated) | 10.7% (inactive) | 
COc1ccc(OC)c2sc(NC(=O)C3COc4ccccc4O3)nc12 (configuration not stated) | -1.3% (inactive) | 
O=c1oc2c(CN3CCCCC3)c(O)ccc2c2c1CCCCC2 | -2.6% (inactive) | 
CCc1cc(=O)oc2cc(OCC(=O)N3CCCc4ccccc43)ccc12 | -15.5% (inactive) | 
Cn1cc(S(=O)(=O)N2CCC(Cc3ccccc3)CC2)c(=O)n(C)c1=O | -8.3% (inactive) | 
CCOCC(=O)NCc1ccc2c(c1)cc(C)n2C | -18% (inactive) | 
COc1ccc(N2C(=O)C3CCCN3C2c2cccc(OC)c2)cc1 (configuration not stated) | 5.4% (inactive) | 
COc1ccc(C(=O)Nc2cccnc2)cc1C(=O)Nc1cccnc1 | 5.6% (inactive) | 
O=C(c1cccs1)N1CCN(Cc2ccc3c(c2)OCO3)CC1 | 1.7% (inactive) | 
